NPC1 prom act = activates the NPC1 promoter; Huh7 NPC1 promoter luciferase reporter, 24 h; Potency, µM (highest dose often 9.22 µM), usual class: activators; hit rate 2.4% among 320,000; further: nearly all actives have a fitted effect of over 60% in size
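Huh7 reporter cells (NPC1 promoter driving luciferase) are dosed with compound for 24 h at 37 °C, 5% CO2; luciferase detection reagent is then added and luminescence measured after 10 min at ambient temperature.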
Rab9 promoter act = Rab9 promoter activation; hit rate 2.8% among 320,000; Huh7 Rab9 promoter-luciferase reporter, luminescence, 24 h; Potency, µM (doses to about 9.22 µM), most hits filed as activators; further: nearly all actives have a fitted effect of over 60% in size
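Luminescence read-out: Huh7 cells stably expressing Rab9-luciferase, treated 24 h with compound at 37 °C, then lysed with luciferase reagent for 10 min at ambient before reading.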
FLuc counter = firefly luciferase modulation, counter-screen for miR-21 project; hit rate 6.9% among 360,000; P08659; Potency, µM (series often up to 57.5 µM), hits mostly inhibitors; purified FLuc, Km substrates, luminescence inhibition; further: nearly all actives have a fitted effect of over 55% in size
Target sequence (P08659 whole entry, looked up): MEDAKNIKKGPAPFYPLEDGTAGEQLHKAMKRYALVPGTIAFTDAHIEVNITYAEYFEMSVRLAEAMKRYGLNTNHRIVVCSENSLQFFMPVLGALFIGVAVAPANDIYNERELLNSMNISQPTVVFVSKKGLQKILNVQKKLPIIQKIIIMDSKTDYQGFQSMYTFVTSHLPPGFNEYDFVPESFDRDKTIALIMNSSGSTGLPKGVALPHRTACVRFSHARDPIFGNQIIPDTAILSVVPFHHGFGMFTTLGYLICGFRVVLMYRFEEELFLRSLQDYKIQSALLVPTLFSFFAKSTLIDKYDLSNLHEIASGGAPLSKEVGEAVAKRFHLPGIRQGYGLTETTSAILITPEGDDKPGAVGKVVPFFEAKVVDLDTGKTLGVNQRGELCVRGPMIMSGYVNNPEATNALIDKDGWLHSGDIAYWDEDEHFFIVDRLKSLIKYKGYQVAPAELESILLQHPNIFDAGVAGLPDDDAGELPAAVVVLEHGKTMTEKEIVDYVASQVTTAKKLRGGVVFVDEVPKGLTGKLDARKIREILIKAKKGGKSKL
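Purified P. pyralis luciferase (10nM final) with 10uM D-luciferin and 10uM ATP (Km levels) in 50mM Tris acetate pH 7.5, 10mM Mg acetate, 0.01% Tween-20, 0.05% BSA; qHTS 6-point titration, ~60 µM downward; luminescence read.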
ELG1 DNA repair = ELG1-dependent DNA repair inhibition; HEK293T ELG1-luciferase reporter, luminescence, 16 h; DNA damage induced by 5-fluorouridine; Potency, µM (highest dose often 46.1 µM), most hits filed as inhibitors; hit rate 2.3% among 330,000; AID 504467; further: nearly all actives have a fitted effect of over 55% in size
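DMSO vehicle served as the neutral condition. Each well held 2,000 cells given 5-fluorouridine plus compound; after 16 hr at 37 °C/5% CO2, ONE-Glo was added and luciferase measured 30 min later.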
ELG1 genotoxic = genotoxicity induction in ELG1-luciferase HEK293T cells; hit rate 1.3% among 330,000; Potency, µM (doses to about 46 µM), actives largely listed as activators; HEK293T ELG1-luciferase reporter, luminescence, 16 h; AID 504466; further: nearly all actives have a fitted effect of over 60% in size
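16 hr compound incubation (37 °C, 5% CO2) of HEK293T cells carrying luciferase-tagged ELG1; luciferase then measured by ONE-Glo luminescence after 30 min at RT.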
SMN2 splice up = increases expression of the SMN2 splice variant | hit rate 2.8% among 210,000 | Potency, µM (top dose mostly 46.1 µM), hits mostly activators | HEK293 SMN2-luciferase splicing reporter, luminescence, 30-36 h | AID 1458; further: nearly all actives have a fitted effect of over 55% in size
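qHTS luciferase splicing reporter: luminescence rises when SMN2 exon 7 is included in transfected HEK293 cells. Compound exposure lasted 30-36 h at 37C, with 4.5 mM final sodium butyrate as control, followed by a ONE-Glo read.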
Hits are given with their value; n = inactive; u = inconclusive; x = no result given; [ ] = remark or other dose. Only some compounds are listed: those with a hit (about 9.2% of all), similar ones and a draw of the others. The call rests on the fitted dose curve; in most records, active means well fitted curve in the direction sought with a large enough effect; inconclusive means small, poorly fitted or top-dose-only effect, or another doubt; inactive means no such curve, though single readings can be large; an effect the other way counts as inactive or inconclusive.

SMILES	NPC1 prom act	Rab9 promoter act	FLuc counter	ELG1 DNA repair	ELG1 genotoxic	SMN2 splice up
COc1ccc2c(c1)CCC1C2=NN(/C(C)=C\C(C)=O)C1c1ccc(F)cc1 (stereo not given)	u	u	13µM	n	u	n
O=C(Nc1nccs1)c1csc2c1CCCC2	n	n	13µM	u	n	n
CCOc1cccc(/C=N/NC(=S)Nc2ccccc2[N+](=O)[O-])c1O	n	n	u	u	0.37µM	n
CCOC(=O)N1CCC(NC(=O)c2ccc3c(c2)sc2nc(-c4cccc(OC)c4)cn23)CC1	n	n	u	2.9µM	n	n
COc1ccc(CCNC(=O)Cc2c(C)c3cc4c(C(C)(C)C)coc4c(C)c3oc2=O)cc1OC	x	x	n	x	x	n
CCOC(=O)N1CCN(S(=O)(=O)N2CCCC(C(=O)NCc3cc(Br)ccc3OC)C2)CC1 (stereo not given)	x	x	n	x	x	x
CCOc1ccc(C(=O)Cc2cc(OC)c(OC)cc2[N+](=O)[O-])cc1	u	u	n	n	n	n
O=S(=O)(Nc1cccc(-c2ccc(N3CCCCCC3)nn2)c1)c1ccccc1Cl	n	n	8.5µM	n	n	x
Cc1ccc(-c2nnc(NCc3nc4ccccc4[nH]3)c3ccccc23)cc1S(=O)(=O)N1CCCCC1	n	n	n	8.2µM	n	n
CN(C)S(=O)(=O)c1cccc(NC(=O)COc2ccc(S(=O)(=O)N3CCOCC3)cc2Cl)c1	x	x	x	n	n	x
Cn1cnc2cc(NC(=O)COc3ccccc3)ccc21	n	n	24µM	u	u	x
COc1ccccc1NC1=C(NC(C)=O)C(=O)c2ccccc2C1=O	n	n	u	n	n	n
CN(c1ccccc1)S(=O)(=O)c1cccc(NC(=O)c2cccc(C#N)c2)c1	n	n	n	u	n	x
C=CCn1c(SCC(=O)Nc2ccc(-c3nc4ccc(C)cc4s3)cc2)nnc1-c1ccncc1	u	u	u	u	u	7.1µM
Cc1nc2sc(C(=O)Nc3ccccc3)c(N)c2c(C)c1[N+](=O)[O-]	3.2µM	4.5µM	u	u	7.3µM	u
CN(c1ccccc1)S(=O)(=O)c1cccc(NC(=O)C2=NNC(=O)CC2)c1	x	x	x	16µM	n	x
O=C(NNc1cccc(Cl)n1)c1ccccc1CC[N+](=O)[O-]	n	n	n	n	n	n
Cn1c(=NC(=O)COc2ccccc2)sc2ccccc21	3.5µM	2µM	13µM	u	n	13µM
CC(C)S(=O)(=O)C1=NSC2=NC(=O)/C(=C\c3ccc(-c4ccccc4)o3)C(=N)N21	n	n	u	n	n	n
CC(C)C(NC(=O)c1ccco1)C(=O)OCC(=O)Nc1ccc(C(N)=O)cc1 (stereo not given)	n	n	n	n	n	n
CC(C)CN1C(=O)C(=O)N(CC(=O)c2ccc[nH]2)C1=O	n	n	n	n	n	x
CSC1=NC(C)N2C(SC)=NC(C)N12 (stereo not given)	n	n	n	n	n	x
Cc1cccc(N2CCN(C(=O)CSc3ccc4c(c3)OCCO4)CC2)c1C	n	n	n	11µM	n	x
CC(C)CSc1nsc(N)n1	u	u	u	u	16.4µM	n
CC(C)CNS(=O)(=O)c1cc(C(=O)OCC(=O)c2ccc3c(c2)OCCO3)c(Cl)cc1Cl	n	n	12µM	n	n	n
SMILES	NPC1 prom act	Rab9 promoter act	FLuc counter	ELG1 DNA repair	ELG1 genotoxic	SMN2 splice up
COc1cccc(C2=NN(C(=O)c3ccco3)C(c3ccco3)C2)c1 (stereo not given)	n	n	10.7µM	n	n	x
COc1ccc(OCCn2c(C3CC(=O)N(c4ccc(F)cc4)C3)nc3ccccc32)cc1 (stereo not given)	x	x	n	x	x	n
COCCNC(=O)COc1ccc(Br)cc1Cl	n	n	u	u	u	n
O=C(COc1ccc(F)cc1)Nc1ccc2nc(SCC(=O)N3CCc4ccccc43)sc2c1	x	x	n	x	x	x
Cc1ccccc1C(=O)NC(=O)Nc1ccc(-n2nc(C(F)(F)F)cc2C(F)(F)F)cc1	x	x	n	x	x	n
COc1cc(-c2nnn(CC(=O)NC3CCS(=O)(=O)C3)n2)ccc1OCc1ccccc1 (stereo not given)	u	n	12µM	u	u	u
O=C(NCc1nnc(SCC(=O)N2CCCC2)o1)c1cccc(C(F)(F)F)c1	n	n	n	n	n	x
COc1cc(NC2c3ccccc3C(=O)N2c2ccc(C)cn2)cc(OC)c1OC (stereo not given)	u	u	u	u	u	11µM
Cc1ccc2nsnc2c1NS(=O)(=O)c1c(C)ccc2nsnc12	n	n	n	n	n	n
Cc1ccnc(N2CCN(C(=O)CSc3nc4ccccc4nc3N3CCC(C)CC3)CC2)c1	n	n	n	21µM	n	n
N=c1ccn(Cc2cccc(Cl)c2)cc1	n	n	n	u	n	n
Cc1ccc(C(=O)N(C)Cc2ccccc2)cc1S(=O)(=O)N1CCOCC1	n	n	n	n	n	x
COc1cc(/C=N/Nc2nc3ccccc3o2)cc(OC)c1O	n	n	15µM	n	n	n
O=c1[nH]c(=O)n(Cc2ccccc2)c2nc(-c3ccc(Oc4ccc(F)cc4)c([N+](=O)[O-])c3)n(CCO)c12	n	n	n	u	n	n
COc1ccc(N(C)S(=O)(=O)c2cccc(C(=O)OC(C(=O)Nc3cc(C)cc(C)c3)c3ccccc3)c2)cc1 (stereo not given)	n	n	n	n	n	15.8µM
COc1ccc(C(=O)N2CCC3(CCN(Cc4cc(C(F)(F)F)cc(C(F)(F)F)c4)CC3)CC2)cc1	x	x	x	x	x	n
CCOc1ccc(/C=N/Nc2cc(C)nc(N3CCOCC3)n2)cc1	n	n	1.3µM	u	n	x
CCN1C(=O)c2ccccc2S(=O)(=O)c2ccc(C(=O)NCc3ccc(F)cc3)cc21	x	x	n	x	x	n
COC(=O)C1=CN(c2ccc(OC)cc2)C=C(C(=O)OC)C1c1ccc(C)c([N+](=O)[O-])c1	n	n	n	n	n	n
COc1cccc(/C=N/NC(=O)c2cc3c(OC)ccc(OC)c3[nH]2)c1O	n	n	n	3.66µM	u	x
O=C(Oc1ccc(N2C(=O)CCC2=O)cc1)c1ccccc1Cl	n	n	23.9µM	n	n	n
Cc1cccc(-n2c(C)cc(/C=N/O)c2C)c1	n	n	n	n	n	n
CCOc1ccc(NC(=O)c2ccccc2NC(=O)CNC2CCCC(C)C2C)cc1 (stereo not given)	x	x	x	n	n	x
Cc1cccc(Cn2ccc(NC(=O)c3ccc4c(c3)OCO4)n2)c1	n	n	17µM	n	n	n
COc1cc(NC(=O)c2cc(C)nc3ccccc23)cc(OC)c1OC	n	n	n	n	n	n
CCCCn1c(=O)[nH]c(=O)c2c1nc(-c1ccc(OCCC)c(OCC)c1)n2CCOC	n	n	n	6.5µM	n	n
CC(=O)Nc1ccc(-c2nnc(SCc3ccc(C)cc3)n2C)cc1	n	n	n	n	n	n
COc1ccc(/C=C2\SC(=S)N(CCC(=O)NC3C=CS(=O)(=O)C3)C2=O)cc1 (stereo not given)	n	n	5.4µM	n	n	x
Cn1c(N)c(C(=O)c2cc(-c3ccncc3)nc3ccccc23)c(=O)n(C)c1=O	n	n	23.9µM	u	u	n
CCOC(=O)c1ccccc1NC(=O)C1CCN(c2ncnc3sc(C)c(C)c23)CC1	n	n	n	u	u	x

Compound activity deposited in PubChem BioAssay by National Center for Advancing Translational Sciences (NCATS).
